# PMC7826789 (International Journal of Molecular Sciences, 2021)
# Assays:
# [1] = tested on: BTK
# [2] = tested on: BUB1
# [3] = tested on: CDK12
# [4] = tested on: CDK13
# [5] = tested on: CDK9
# [6] = tested on: CDK19
# [7] = tested on: CDK8
# [8] = tested on: CDK3
# [9] = tested on: CDK7
smiles,measurement,setting,value
C=CC(=O)Nc1cc(-n2c(=O)ccc3cnc4ccc(-c5ccc(NS(C)(=O)=O)cc5)cc4c32)ccc1C [BMX-IN-1],Kinases covered,[1],BTK
C#Cc1cccc(Nc2ncnc3cc(OC)c(OC4CCN(C)CC4)cc23)c1 [BI00007366],Kinases covered,[2],BUB1
COc1cc2ncnc(Nc3ccc(F)c(Cl)c3)c2cc1O[C@H]1CC[C@H](N)CC1 [BIBW3133BS],Kinases covered,[2],BUB1
CN(C)C/C=C/C(=O)Nc1ccc(C(=O)N2CCC[C@@H](Nc3ncc(Cl)c(-c4c[nH]c5ccccc45)n3)C2)cc1 [THZ531],Kinases covered,[3],CDK12
same,Kinases covered,[4],CDK13
COC[C@@H](C)N[C@H]1CC[C@H](Nc2cc(-c3cccc(NCC4(C#N)CCOCC4)n3)c(Cl)cn2)CC1 [NVP-2],Kinases covered,[4],CDK13
same,Kinases covered,[5],CDK9
Cn1cc(-c2ccc(-c3cncc(Cl)c3N3CCC4(CCNC4=O)CC3)cc2)cn1 [CCT251545],Kinases covered,[6],CDK19
same,Kinases covered,[7],CDK8
Cn1ncc2cc(-c3cnc(N)c(Cl)c3N3CCC4(CCNC4=O)CC3)ccc21 [CCT251921],Kinases covered,[6],CDK19
same,Kinases covered,[7],CDK8
CC(C)COC(=O)c1ccc2c(c1)/C(=C/Nc1ccc(S(N)(=O)=O)cc1)C(=O)N2 [GW416981X],Kinases covered,[8],CDK3
CCC(NN(C)C)=C1C(=O)Nc2ccc(C(C)=O)cc21 [BI00036838],Kinases covered,[9],CDK7
CN(C)C/C=C/C(=O)Nc1ccc(C(=O)Nc2cccc(Nc3ncc(Cl)c(-c4c[nH]c5ccccc45)n3)c2)cc1 [THZ1],Kinases covered,[9],CDK7
